PubChem BioAssay AID504465 (National Center for Advancing Translational Sciences (NCATS), 2011)
Among all 2,100 compounds or so, about 210 (10%) were called active. About 53% were inconclusive and are not listed. The call rests on the fitted dose curve; in most records, active means well fitted inhibition curve with a large enough effect; inconclusive means small, poorly fitted or top-dose-only effect, or effect the other way; inactive means no such curve, though single readings can be large or run the other way. The list shows a part of the results. A call without a number means that no potency is given here.

assay: IN Cell qHTS Assay for Inhibitors of the mTORC1 Signaling Pathway in MEF (Tsc2-/-, p53-/-) Cells: Sytravon; conditions: phospho-rpS6 immunofluorescence, 24 h; series mostly up to 38.3 µM; further: nearly all actives have a fitted effect of over 60% in size
Outline: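 Tsc2-/-, p53-/- MEFs (empty-vector) treated with compound 24 h at 37 degree Celsius, then fixed and stained for phospho-rpS6 Ser235/236 (Alexa-488) plus Hoechst. Reported as % positive cells, thresholds set against 7.5 nM rapamycin and DMSO wells.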
Potency means the concentration at half of the fitted maximal effect.

SMILES | Potency
O=C(Nc1cccs1)Nc1cc(C(F)(F)F)ccc1Cl | 9.27 µM (active)
Cc1ccccc1OCc1ccc(-c2nc(C#N)c(N3CCN(C)CC3)o2)o1 | inactive
CCNC(=O)c1c(NC(=O)c2nc(S(=O)(=O)CC)ncc2Cl)sc2c1CCCC2 | 2.07 µM (active)
Cc1ccc(-c2cc(C(=O)N3CCN(c4ccccc4)CC3)c3ccccc3n2)cc1C | inactive
COc1ccc(C(=O)Nc2cccc(-c3cn4ccsc4n3)c2)cc1OC | inactive
CCOCCCNC(=O)C1CCN(c2nc3ccc(Cl)cc3[nH]2)CC1 | inactive
COc1cccc(C2CC(=O)Nc3cc4c(cc32)OCCO4)c1OC (stereo unspecified) | inactive
CCC1=Nc2cc(C(=O)NC3CCCC3)ccc2Sc2ccc(Cl)cc21 | inactive
CCCCn1c(=N)n(CCOc2ccccc2OC)c2ccccc21 | 6.56 µM (active)
Cc1ccc(-c2nnc(Nc3cccc(Cl)c3)c3ccccc23)cc1S(=O)(=O)N1CCN(C)CC1 | 9.27 µM (active)
CCS(=O)(=O)c1ncc(Cl)c(C(=O)Nc2ccc(S(=O)(=O)N(C)c3ccccc3)cc2)n1 | 0.927 µM (active)
CC(=O)c1cccc(NS(=O)(=O)c2ccc3[nH]c4c(c3c2)CCCCC4)c1 | inactive
CCOC(=O)C1=C(C)NC(=O)NC1c1cn(-c2ccccc2)nc1-c1ccc(OC(C)C)cc1 (stereo unspecified) | inactive
Cc1ccc(NC(=O)CCS(=O)(=O)c2ccc3nc(C)sc3c2)cc1 | inactive
COc1ccc(CCNC(=O)c2cc3n(n2)CCCN(Cc2ccc(C)cc2)C3=O)cc1OC | inactive
Cc1cccc(C(=O)Nc2c(C(=O)NCc3ccc(Cl)cc3)sc3nc(C)cc(C)c23)c1 | inactive
Cc1oc2ccc(O)c(CN(C)Cc3ccccc3)c2c1C(=O)Nc1ccccc1 | inactive
COc1cccc(-c2nc3c(c(SCC(=O)Nc4cccc(C)c4C)n2)Cc2c(CO)cnc(C)c2O3)c1 | inactive
Cc1ccc(CN2C(=O)c3ccccc3Sc3ccc(C(=O)NCCCN4CCOCC4)cc32)cc1 | 16.5 µM (active)
COc1ccccc1CNC(=O)CCc1c(C)c2ccc(OC)c(C)c2oc1=O | 1.47 µM (active)
COc1ccccc1N1CCN(S(=O)(=O)c2ccc(-n3cnnn3)cc2)CC1 | inactive
CCC1(C)CC(=O)c2c(ccc3oc(C(=O)NCc4ccccc4)c(C)c23)O1 (stereo unspecified) | inactive
CC1CCN(S(=O)(=O)c2ccc3nc(Nc4cccc(F)c4)ccc3c2)CC1 | inactive
Cc1ccc(S(=O)(=O)c2nc(S(=O)(=O)c3ccccc3)sc2NCCCOC(C)C)cc1 | inactive
CCSc1nc2ccccc2c(OCc2cc(C(=O)OC)ccc2OC)c1C(=O)OC | inactive
COc1ccc(C(=O)CC2(O)C(=O)N(Cc3cccc(C(F)(F)F)c3)c3ccccc32)cc1 (stereo unspecified) | 4.65 µM (active)

SMILES | Potency
COc1cccc(C2C(C(N)=O)=C(C)Nc3nc(CCCO)nn32)c1 (stereo unspecified) | inactive
Cc1cccc(NC(c2ccccc2C)c2ccc3ccc(C)nc3c2O)n1 (stereo unspecified) | inactive
CC1CCCN(CCCNC(=O)c2cc(Sc3ccc(F)cc3)nc3ccccc23)C1 (stereo unspecified) | inactive
O=S(=O)(NCC(c1ccco1)S(=O)(=O)c1ccccc1)c1cc(F)ccc1F (stereo unspecified) | inactive
CCc1ccc(CNC(=O)Cn2nc(-c3ccc(C)cc3)ccc2=O)cc1 | inactive
CCC1CN(C(=O)N2CCC(C(=O)NCCN(CC)CC)CC2)c2ccccc2O1 (stereo unspecified) | inactive
COc1ccc(-c2ccc3c(N)c(C(=O)Nc4cccc(C)c4)sc3n2)cc1 | 13.1 µM (active)
COc1cc(CNC(=O)c2ccc3nc(Cc4ccccc4)oc3c2)cc(OC)c1OC | inactive
COc1ccc(-n2cc(C(=O)N(CCN(C)C)Cc3ccccc3)c3ccccc3c2=O)cc1 | inactive
COc1ccc(Nc2nnc(-c3ccc(C)c(S(=O)(=O)N4CCN(C)CC4)c3)c3ccccc23)cc1 | 16.5 µM (active)
O=C(NCCc1csc(-c2cccnc2)n1)c1cccc(C(F)(F)F)c1 | inactive
CCCCN(CCCC)CCCNC(=O)c1cc(-c2ccc(Cl)s2)nc2ccccc12 | inactive
CCOC(=O)c1nc(Nc2ccc(C(=O)OC(C)C)cc2)c2ccccc2n1 | inactive
COc1ccccc1CNS(=O)(=O)c1ccc(-c2cnc(C3CC3)o2)cc1 | inactive
COc1ccc(S(=O)(=O)N(C)Cc2nc(-c3cccc(C)c3)no2)cc1 | inactive
Cc1cc(C)c(NC(=O)c2cc(S(=O)(=O)NCCC3=CCCCC3)ccc2F)c(C)c1 | inactive
Cc1ccc(OCC(=O)NCC2(N3CCN(C)CC3)CCCCC2)cc1 | inactive
CCOC(=O)c1ccc2c(c1)N(Cc1cccc([N+](=O)[O-])c1)C(=O)c1ccccc1S2 | inactive
CCN(CC)CCCNc1cc(-c2ccccc2)nc(C)n1 | inactive
Cc1ccccc1C1CC(=O)Nc2ccc3ccccc3c21 (stereo unspecified) | inactive
CCCCS(=O)(=O)c1oc(-c2cccs2)nc1S(=O)(=O)c1ccccc1 | 0.585 µM (active)
COc1ccc(N2CCN(CCCNC(=O)c3cc(Nc4ccccc4OC)nc4ccccc34)CC2)cc1 | inactive
CCOC(=O)C(Cc1c[nH]c2ccccc12)NC(=O)COc1ccc(Cl)cc1 (stereo unspecified) | inactive
CCc1ccc(Sc2cc(C(=O)NCCCN3CCC(C)CC3)c3ccccc3n2)cc1 | inactive
O=C(Nc1ccc(Br)cc1F)c1cc(S(=O)(=O)NC2CCCC2)ccc1F | inactive
